Here are results for 84 compounds from PubChem BioAssay AID1851 (National Center for Advancing Translational Sciences (NCATS), 2009).

The structures appear in SMILES notation. Values joined by “and” are separate entries in the source; they are usually repeats but may differ in a detail not shown here. Equal values may be shown once. The whole screen tested about 16,000 compounds, of which about 5,800 (36%) were called active. Another 23% or so got no clear call; they are omitted. The call rests on the fitted dose curve; in most records, active means well fitted curve in the direction sought with a large enough effect; inconclusive means small, poorly fitted or top-dose-only effect, or effect the other way; inactive means no such curve, though single readings can be large or run the other way. This is one part of the list. Some compounds were tested as several samples or in several runs, with calls that do not always agree.
On the % scale 0 is the no-effect control and ±100 the full control effect.

Sequence of Cytochrome P450 2C19 (Homo sapiens) (P33261 whole entry, looked up): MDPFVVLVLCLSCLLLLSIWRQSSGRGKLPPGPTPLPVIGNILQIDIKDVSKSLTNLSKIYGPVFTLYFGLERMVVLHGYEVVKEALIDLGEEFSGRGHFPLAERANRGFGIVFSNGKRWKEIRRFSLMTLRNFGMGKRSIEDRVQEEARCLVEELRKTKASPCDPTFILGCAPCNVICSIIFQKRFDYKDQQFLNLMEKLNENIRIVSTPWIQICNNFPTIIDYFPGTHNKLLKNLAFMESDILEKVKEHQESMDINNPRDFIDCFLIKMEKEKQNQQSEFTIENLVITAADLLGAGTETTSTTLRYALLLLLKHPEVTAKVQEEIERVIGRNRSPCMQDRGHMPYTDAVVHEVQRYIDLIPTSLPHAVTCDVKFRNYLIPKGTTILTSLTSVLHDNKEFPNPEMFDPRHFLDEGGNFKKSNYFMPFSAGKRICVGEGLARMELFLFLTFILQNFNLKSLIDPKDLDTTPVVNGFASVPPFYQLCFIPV

The assay has as its target Cytochrome P450 2C19 (Homo sapiens) (UniProt P33261). As to the kind of experiment: Cytochrome panel assay with activity outcomes. The following applies: recombinant CYP, pro-luciferin dealkylation, luminescence, p450-cyp2c19; series mostly up to 57.1 µM.
For `CC(C)c1ccc(C(O)(C(=O)O)c2ccc(C(C)C)cc2)cc1`, the activity, negative = inhibition is 21.5% [at 11.4 µM] (inactive).
For `C(#CCN1CCCC1)CN1CCCC1`, the AC50 – broadly, the concentration giving half of the maximal activity seen – is “inactive”.
For the compound `Fc1ccccc1CCNCc1cccc(Cl)c1Cl`, the AC50 is 0.631 µM (active).
`CCN(CC)C(=O)N[C@@H]1C[C@H]2c3cccc4[nH]cc(c34)C[C@@H]2N(C)C1`: the AC50 result was “inactive”.
For `C[N+]1([O-])[C@@H]2CC(OC(=O)[C@@H](CO)c3ccccc3)C[C@@H]1[C@H]1O[C@H]12` (some centres undefined), the AC50 result is “inactive”.
As for `O=C(Nc1ccccc1)N1CC2(CCN(C(=O)Oc3ccccc3)CC2)C1`, the AC50 result is “inactive”.
Turning to `COc1ccc(C(=O)NC2CC3CCCC(C2)N3CC(C)C)cc1OC` (centres undefined), the AC50 entry is “inactive”.
With `O=C(Oc1ccccc1)N1CCC2(CCCN(Cc3nccs3)C2)CC1`, the AC50 entry is “inactive”.
Consider `N#Cc1ccc(CN2CCC3(CC2)CCN(C(=O)Oc2ccccc2)CC3)cc1`, for which the AC50 entry is “inactive”.
In the case of `O=C(Cn1ncc2ccsc2c1=O)N1CCC2(CC1)OCCO2`, the AC50 was 22.4 µM (active).
With `COC1=C[C@H]2C3=C([C@H]2C1=O)[C@H](NC(C)=O)CCc1cc(OC)c(OC)c(OC)c13`, the AC50 entry is “inactive”.
Regarding `Nc1nc(N)c2nc(CNc3ccc(C(=O)N[C@H](CCC(=O)O)C(=O)O)cc3)cnc2n1`, the AC50 entry is “inactive”.
As for `NCCc1c[nH]c2ccc(O)cc12`, the AC50 entry is “inactive”.
Regarding `COc1cc2c(cc1OC)[C@@H]1C(=O)c3ccc4c(c3O[C@@H]1CO2)C=CC(C)(C)O4`, the AC50 was 5.01 µM (active).
As to `COCCCn1c(N)c(C(=O)Nc2sc3c(c2C(=O)OC)CCCC3)c2nc3ccccc3nc21`, the AC50 is 3.55 µM (active).
With `[N-]=[N+]=NCC(=O)c1c[nH]c(=O)[nH]c1=O`, the activity, negative = inhibition is 30.9% [at 11.4 µM] (inactive).
On to `c1csc(CN2CCC3(CCNCC3)CC2)n1`, for which the AC50 result was “inactive”.
Consider `CC(C)(C)NC[C@@H](O)COc1cccc2[nH]c(C#N)cc12`, for which the AC50 is 15.8 µM (active).
As for `COC(=O)[C@@H]1c2cc3c(c(O)c2[C@@H](O)C[C@]1(C)O)C(=O)c1c(O)cc2c(c1C3=O)O[C@H]1O[C@@]2(C)[C@@H](O)[C@H](N(C)C)[C@H]1O`, the activity, negative = inhibition is -43.8% [at 11.4 µM] (inactive).
For the compound `O=C(Cc1ccc(Cl)c(Cl)c1)N1CCCC[C@H]1CN1CCCC1`, the AC50 result is “inactive and 6.31 µM (active)”.
On to `COC(=O)[C@H]1C(=O)c2ccccc2O[C@@](C(=O)OC)(c2ccccc2)[C@@H]1c1ccccc1`, for which the activity, negative = inhibition is -43% [at 11.4 µM] (inactive).
For `NC(=O)c1ccc(-c2nc(-c3ccc4c(c3)OCO4)c(-c3ccccn3)[nH]2)cc1`, the AC50 was 2.51 µM (active).
With `O=c1cccc2n1CC1CNC[C@H]2C1`, the AC50 result is “inactive”.
As for `NC[C@@H](Cc1ccccc1)P(=O)(O)O`, the activity, negative = inhibition is -0.815% [at 11.4 µM] (inactive).
For the compound `COc1ccc(C2SCC(=O)Nc3c2c(C)nn3-c2ccccc2)cc1OC` (centres undefined), the AC50 is 10 µM (active).
As to `O=C(c1ccccc1F)c1cn(CC(=O)N2CCOCC2)c2ccccc12`, the AC50 is 10 µM (active).
For `Nc1ncnc2c1ncn2[C@@H]1O[C@@H](COP(=O)(O)CP(=O)(O)OP(=O)(O)O)[C@H](O)[C@@H]1O`, the AC50 entry is “inactive”.
As to `COc1ccc(C[C@@H]2NC[C@H](O)[C@@H]2OC(C)=O)cc1`, the activity, negative = inhibition was 27.1% [at 25.6 µM] (inactive).
For `c1cncc([C@@H]2CCCCN2)c1`, the AC50 entry is “inactive and 2 µM (active)”.
As to `COC(=O)C1(C)C=C2C(=C(C)C(=O)C2C)CN1` (centres undefined), the AC50 result is “inactive”.
As for `NCc1cc(=O)[nH]o1`, the AC50 result was “inactive”.
For `Cc1cc(OCc2ccc([N+](=O)[O-])cc2)c2c3c(c(=O)oc2c1)CCCC3`, the AC50 is 0.708 µM (active).
For the compound `CC(=O)c1c(O)c(C)c(O)c(Cc2c(O)c3c(c(C(=O)/C=C\c4ccccc4)c2O)OC(C)(C)C=C3)c1O`, the AC50 result is “inactive”.
For the compound `N[C@@H](CSC1c2ccccc2-c2ccccc21)C(=O)O`, the activity, negative = inhibition is -32.5% [at 11.4 µM] (inactive).
In the case of `NS(=O)(=O)C[C-]1C=C[CH]([Sb-]([Cl])([Cl])([Cl])([Cl])[Cl])C=C1.c1ccncc1` (centres undefined), the activity, negative = inhibition is 12.8% [at 11.4 µM] (inactive).
On the same count and under the same terms, under `N=C(N)SCc1ccc(Cl)c2ccccc12` (tested in a mixture with another compound) stands -27.8% [at 11.4 µM] (inactive) and -26.6% [at 11.4 µM] (inactive).
With `Oc1ccc([C@H](O)[C@@H]2CCCCN2)cc1O`, the activity, negative = inhibition was 10% [at 11.4 µM] (inactive).
In the case of `COc1cc([C@@H](O)CN)ccc1O`, the AC50 entry is “inactive”.
In the case of `O=C(Nc1ccc(Cl)cc1C(=O)c1ccccc1)c1ccco1`, the AC50 was 4.47 µM (active).
Still for that read-out and setting: to `O=C(Nc1cccc(F)c1)N1CC2(CCNCC2)C1` belongs “inactive”.
With `CCN(CC)CCn1ncc2c(N)ncnc21`, the activity, negative = inhibition was -2.72% [at 11.4 µM] (inactive).
Consider `CCCCN1C(=O)/C(=C\c2ccco2)C(=O)N(CCc2ccccc2)C1=O`, for which the AC50 was 10 µM (active).
On the same count and under the same terms, under `CC12CN3CC(C)(CN(C1)C31CCSCC1)C2=O` stands “inactive”.
In the case of `Cc1cc2c(C(C)C)c(O)c(O)c(C=O)c2c(O)c1-c1c(C)cc2c(C(C)C)c(O)c(O)c(C=O)c2c1O`, the AC50 entry was “inactive”.
On the same count and under the same terms, to `C[C@@H]1O[C@H](O[C@@H]2CC[C@@]3(C=O)[C@H]4CC[C@@]5(C)[C@@H](C6=CC(=O)OC6)CC[C@@]5(O)[C@@H]4CC[C@]3(O)C2)C[C@H](O)[C@@H]1O` belongs “inactive”.
In the case of `NC(=NCCc1ccc(I)cc1)SCCCc1cnc[nH]1`, the AC50 entry was “inactive”.
`Cc1nc2ccccc2cc1C[N+]12CN3CN(CN(C3)C1)C2`: the activity, negative = inhibition is -23.7% [at 11.4 µM] (inactive).
Same read-out and setting: to `C1C[C@@H]2CN(CCCN3CCOCC3)[C@@H](C1)O2` belongs -1.65% [at 11.4 µM] (inactive); to `CN(C)[C@@H]1C(=O)C(C(N)=O)=C(O)[C@]2(O)C(=O)C3=C(O)c4c(O)cccc4[C@](C)(O)[C@H]3C[C@@H]12`, -41.8% [at 11.4 µM] (inactive).
`C=C(CC1(C(C)NP(=O)(c2ccccc2)c2ccccc2)CC1)c1ccccc1` (centres undefined): the AC50 was 10 µM (active).
For the compound `CS(=O)(=O)N1CCCC(C(=O)N2CCC3(CC2)OCCO3)C1` (centres undefined), the concentration at half-maximal activity (AC50) was 10 µM (active).
As to `NS(=O)(=O)c1ccc(-c2ccc([As](=O)(O)O)cc2)cc1`, the activity, negative = inhibition was 24.2% [at 11.4 µM] (inactive).
For `COC(=O)[C@@H]1[C@@H]2C[C@H]3c4[nH]c5cc(OC)ccc5c4CCN3C[C@@H]2C[C@H](OC(=O)/C=C\c2cc(OC)c(OC)c(OC)c2)[C@H]1OC`, the AC50 entry was “inactive”.
Same read-out and setting: to `CN1[C@@H]2CC[C@H]1CC(O[C@@H](c1ccccc1)c1ccc(Cl)cc1)C2` (some centres undefined) belongs “inactive”; to `C[C@@]12CC[C@H](O)C[C@@H]1CC[C@H]1[C@H]2CC[C@@]2(C)[C@@H](C3=CC(=O)OC3)CC[C@]12O`, “inactive”.
Consider `O=C(O)Cc1cccnc1C(=O)O`, for which the AC50 entry is “inactive”.
Regarding `CO[C@@H]1CC=C2CCN3CCC4=C(CC(=O)OC4)[C@]23C1`, the AC50 result was “inactive”.
With `C[C@@]12CC[C@H]3[C@@H](CCC4=C(O)C(=O)CC[C@]43C)[C@H]1CCC2=O`, the AC50 result is “inactive”.
The same measure, in the same setting: to `CCN1C[C@@]2(COC)[C@H]3[C@@H](OC)[C@H]4C1[C@@]3([C@H](OC)C[C@@H]2O)[C@H]1C[C@@]2(O)[C@@H](OC(=O)c3ccccc3)[C@@H]1[C@@]4(OC(C)=O)[C@H](O)[C@@H]2OC` belongs “inactive”.
With `CCCN(CCC)[C@@H]1CCc2cccc(O)c2C1`, the AC50 result was “inactive”.
As to `CNC[C@H](O)c1ccc(O)cc1`, the AC50 entry is “inactive”.
As for `COC(=O)N1CCN(C(=O)Cc2ccc(Cl)c(Cl)c2)[C@H](CN2CCCC2)C1`, the AC50 result is “inactive and 25.1 µM (active)”.
Same read-out and setting: under `C[N+]1(C)C2CC(OC(=O)C(CO)c3ccccc3)CC1[C@@H]1O[C@H]21` (some centres undefined) stands “inactive”.
Regarding `NC[C@@H](CC(=O)O)c1ccc(Cl)cc1`, the AC50 result is “inactive”.
Turning to `N[C@@H](CCCCP(=O)(O)O)C(=O)O`, the AC50 entry was “inactive”.
With `C[N+]12CCC(CC1)[C@@H](OC(=O)C(O)(c1ccccc1)c1ccccc1)C2`, the AC50 entry was “inactive”.
In the case of `c1ccc2cc(CC3=NCCN3)ccc2c1`, the AC50 result is “inactive”.
For the compound `CCCCc1nc2ccccc2c(=O)n1-c1ccc(Cl)cc1[N+](=O)[O-]`, the AC50 entry was “inactive”.
On to `CC[C@H](C)C(=O)O[C@@H]1[C@H](O)[C@@H]2[C@H](CN3C[C@@H](C)CC[C@@H]3[C@@]2(C)O)[C@@H]2C[C@@]34O[C@@]5(O)[C@@H](OC(=O)[C@](C)(O)CC)CC[C@@]3(C)[C@H]5[C@H](OC(C)=O)[C@@H](OC(C)=O)[C@H]4[C@]12O`, for which the activity, negative = inhibition is 14.3% [at 25.6 µM] (inactive).
As for `CC(=O)OCC(=O)[C@@H]1CC[C@H]2[C@H]3CC[C@H]4C[C@@H](O)CC[C@]4(C)[C@@H]3C(=O)C[C@@]12C`, the AC50 result is “inactive”.
`C[C@H](c1ccccc1)N1CCN([C@@H](C)c2ccccc2)CC1`: the activity, negative = inhibition was -29.5% [at 11.4 µM] (inactive).
Turning to `CCCN1CC[C@@H]2c3cc(O)ccc3CC[C@H]21`, the AC50 entry is “inactive”.
As to `Ic1ccccc1CN[C@@H]1C2CCN(CC2)[C@H]1C(c1ccccc1)c1ccccc1`, the AC50 result is “inactive”.
With `CO[C@H]1C=C2CCN(C)[C@@H]2[C@@H]2c3cc4c(cc3C(=O)O[C@H]21)OCO4`, the activity, negative = inhibition was -44.6% [at 25.6 µM] (inactive).
As for `CN1CC[C@@]2(CCCN(C(=O)Oc3ccccc3)C2)C1`, the AC50 entry was “inactive”.
For the compound `C[C@@H]1O[C@H](O[C@H]2C[C@@H](O)[C@@]3(CO)[C@H]4[C@@H](O)C[C@]5(C)[C@@H](C6=CC(=O)OC6)CC[C@]5(O)[C@H]4CC[C@]3(O)C2)[C@@H](O)[C@H](O)[C@@H]1O`, the activity, negative = inhibition is -10.4% [at 25.6 µM] (inactive).
For the compound `CCN1C[C@]2(C)CC[C@H](O)[C@@]34[C@@H]5CC6[C@@H](OC)C[C@@](O)([C@@H]5[C@@H]6O)[C@H](C[C@@H]23)[C@H]14`, the AC50 entry was “inactive”.
Take `Oc1cccc2cccnc12`: the activity, negative = inhibition was 31.2% [at 11.4 µM] (inactive).
On to `CCCCCC[C@H]1C(=O)O[C@H](C)[C@H](NC(=O)c2cccc(NC=O)c2O)C(=O)O[C@@H](C)[C@H]1OC(=O)CC(C)C`, for which the AC50 entry is “inactive”.
In the case of `CS(=O)(=O)Nc1ccc(Cc2noc(-c3ccc4[nH]cc(CCN)c4c3)n2)cc1`, the AC50 was 15.8 µM (active).
With `C=CCN1CCC2(C)c3cc(O)ccc3C[C@H]1[C@H]2C`, the AC50 result was “inactive”.
As for `c1csc(CN2CC3(CCNCC3)C2)n1`, the AC50 result is “inactive”.
In the case of `C[C@]12CC[C@H]3c4ccc(O)cc4CC[C@@H]3[C@H]1CC[C@@H]2OC(=O)CCc1ccccc1`, the activity, negative = inhibition was -66% [at 11.4 µM] (inactive).
For `C/C(=N\OC(=O)NC(C)C)c1sc(-c2ccc(Cl)cc2)nc1C`, the AC50 is 5.01 µM (active).
